# Screens deposited in PubChem by National Center for Advancing Translational Sciences (NCATS).
# Rows were chosen to be rich in hits. Some 11% of all compounds tested hit in one or more screens of this group.
# BAZ2B inh: qHTS Assay for Inhibitors of BAZ2B | Bromodomain adjacent to zinc finger domain protein 2B (Homo sapiens), Q9UIF8 | AlphaScreen BAZ2B-H3K14Ac peptide displacement | Potency, µM (highest dose often 114 µM), inactives show at the top dose activity change, negative = inhibition, hits mostly inhibitors | actives 4.4% (n = 360,000) | AID 504333, 2011; further: on the % scale 0 is the no-effect control and ±100 the full control effect; nearly all actives have a fitted effect of over 60% in size
#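 Multi-concentration screen (max 110 uM) measuring displacement of acetylated histone H3 peptide from BAZ2B by AlphaScreen, using 50 nM protein, 50 nM peptide and 10 ug/mL streptavidin donor plus Ni-chelate acceptor beads.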
# G9a block: qHTS Assay for Inhibitors of Histone Lysine Methyltransferase G9a | G9a H3K9 monomethylation, AlphaScreen, 2 h | Histone-lysine N-methyltransferase EHMT2 (Homo sapiens), Q96KQ7 | actives 8.8% (n = 350,000) | Potency, µM (series often up to 102 µM), inactives show at the highest dose activity, negative = inhibition, usual class: inhibitors | AID 504332, 2011; further: on the % scale 0 is the no-effect control and ±100 the full control effect; nearly all actives have a fitted effect of over 75% in size
#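 G9a (20 nM) was preincubated 15 min with compound, then reacted 2 h at room temperature with 500 nM biotin-H3K9 peptide and 20 µM SAM. Monomethyl-H3K9 detected by AlphaScreen using anti-H3K9me1 antibody.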
# L3MBTL1 block: qHTS Assay for the Inhibitors of L3MBTL1; Lethal(3)malignant brain tumor-like protein 1 (Homo sapiens), Q9Y468; AlphaScreen L3MBTL1–H3K9me1 peptide binding; Potency, µM (series often up to 57.1 µM), for inactives: at the highest dose activity, negative = inhibition, usual class: inhibitors; actives 0.66% (n = 230,000); AID 485360, 2010; further: on the % scale 0 is the no-effect control and ±100 the full control effect; nearly all actives have a fitted effect of over 60% in size
#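 AlphaScreen assay: L3MBTL1 (50 nM final) was preincubated 30 min at room temperature with biotinylated H3(1-15)K9me1 peptide (75 nM final), then 30 min with library compounds; streptavidin donor and nickel chelate acceptor beads (10 ug/mL final) added, 30 min dark.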
# JMJD2A Tudor inh: qHTS Assay for Inhibitors of JMJD2A-Tudor Domain. actives 4.4% (n = 390,000). AlphaScreen JMJD2A-Tudor / H3K4me3 peptide binding. Lysine-specific demethylase 4A (Homo sapiens), O75164. Potency, µM (titrated, usually from 114 µM), inactives show at the highest dose activity change, negative = inhibition, usual class: inhibitors. AID 504339, 2011; further: on the % scale 0 is the no-effect control and ±100 the full control effect; nearly all actives have a fitted effect of over 50% in size
# HP1b binding inh: HTS for Inhibitors of HP1-beta Chromodomain Interactions with Methylated Histone Tails; Potency, µM (titrated, usually from 114 µM), for the others: top-dose activity change, negative = inhibition, usual class: inhibitors; actives 0.56% (n = 390,000); AID 540317, 2011; Chromobox protein homolog 1 (Homo sapiens), P83916; AlphaScreen HP1-beta / biotin-H3K9me3 peptide binding; further: nearly all actives have a fitted effect of over 70% in size
#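 AlphaScreen: HP1-beta (50 nM) preformed 30 min with biotin-H3(1-18)K9me3 peptide (50 nM) in PBS pH 7.4, 0.01% Tween-20. Compound added for 30 min at RT, then streptavidin donor/nickel chelate acceptor beads (10 ug/mL) for 30 min.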
# Starred values were filed as active, the others as inactive; ? = inconclusive; . = no result given; ! = not active in a repeat; [ ] = dose if it differs, or a comment. The call rests on the fitted dose curve; in most records, active means well fitted inhibition curve with a large enough effect; inconclusive means small, poorly fitted or top-dose-only effect; inactive means no such curve, though single readings can be large or run the other way. Potency means the concentration at half of the fitted maximal effect.
SMILES,BAZ2B inh,G9a block,L3MBTL1 block,JMJD2A Tudor inh,HP1b binding inh
COc1ccccc1C(=O)Nc1nnc(S(=O)(=O)N2CCCCCC2)s1,7.08µM*!,10µM*!,-3.2%,20µM*!,48.2%
COc1ccc(C2CC(c3ccc(OC)cc3OC(C)=O)=NN2C(=O)c2ccccc2)cc1 (stereo unspecified),-31.7%,-10.0%,.,-27.8%,-17.3%
C=CCNC1=C(Cl)C(=O)N(Cc2ccccc2)C1=O,73.2%,44.2%,.,62.8%,113.6%
CCNc1ccccc(C(=O)/C=C/c2ccc3c(c2)OCO3)c1=O,44.7µM*,5.01µM*,.,56.2µM*,?
Cn1c(=O)c2c(nc(SCc3cccnc3)n2Cc2ccccc2)n(C)c1=O,-8.3%,?,12.6%,35.5µM*,22.4%
COc1ccc(-n2c(CCC(=O)O)ccc2-c2ccc(F)cc2)c(OC)c1,-27.0%,39.8µM*,.,?,5.4%
S=c1[nH]nc(-c2cccs2)n1/N=C/c1c(Cl)cccc1Cl,-33.9%,1.26µM*,-5.2%,?,-23.9%
Cn1cccc1-c1cc2n(n1)CCC(=O)N2CCCC(=O)NCc1cccc(Cl)c1,?,?,.,-34.2%,-0.8%[57 µM]
Nn1c(C2COc3ccccc3O2)n[nH]c1=S (stereo unspecified),?,2.82µM*,-8.6%,8.91µM*,-16.8%
Cc1ccc(SCc2cc(=O)c3c(=O)n(-c4ccccc4)[nH]c3[nH]2)cc1,28.2µM*,17.8µM*,-90.1%,?,?
CSc1nc(N2CCOCC2)c2ccccc2n1,7.5%,-9.9%[59 µM],9.9%,-8.4%,33.0%
COc1cccc(NC(CNS(=O)(=O)c2ccc(Cl)cc2)c2ccccc2)c1 (stereo unspecified),-3.6%,-2.3%[59 µM],.,-33.9%,34.2%
CCOc1ccc(C(=O)N2CCN(c3ncccn3)CC2)cc1,.,.,.,-16.9%,20.1%
COc1ccc2sc(N(Cc3cccnc3)C(=O)c3cccs3)nc2c1,3.3%,-4.8%[59 µM],.,-2.6%,33.7%
Cc1cccc(C)c1NC(=O)Cn1c(=O)n(Cc2ccco2)c(=O)c2ccc(C(=O)NC3CCCC3)cc21,.,-0.9%[59 µM],.,-12.3%,10.0%
Cc1ccc(N(CC(=O)NCc2ccccn2)S(=O)(=O)c2ccccc2)cc1C,-12.0%,9.6%,.,-4.6%,16.2%
Cc1cc(=O)[nH]c2nnc(SCc3cccc(C(F)(F)F)c3)n12,?,3.6%[59 µM],.,-11.4%,54.7%
Cc1nc2ccccc2c(C)c1C(=O)c1ccccc1,?,50.1µM*,4.4%,-8.3%[11.4 µM],33.8%
CC(C)(C)c1ccc(OCCNCc2ccccc2)cc1,-7.7%,44.7µM*,9.0%,2.24µM*,?
O=C(Nc1ccccc1N1CCCC1)c1cc(S(=O)(=O)N2CCOCC2)ccc1Cl,-37.5%,50.1µM*,0.9%,-33.8%,-9.0%
COc1ccc2[nH]cc(CCNC(=O)Nc3cc(C)cc(C)c3)c2c1,-30.7%,-3.7%[59 µM],.,?,2.3%
O=C(NCCc1ccccc1)c1ccc(CSc2nc3ccncc3n2Cc2ccccc2)cc1,-1.3%,-9.1%[59 µM],.,-5.4%,44.1%
CCOc1ccc2c(c1)nc(C)n2C,-6.9%,.,10.6%,-9.0%,21.8%
COc1ccc(CCN2CC(C(=O)NCCc3cnn(C)c3)CCC2=O)cc1 (stereo unspecified),-5.3%[57.1 µM],23.2%,.,20µM*,21.9%
COC(=O)c1ccc(C(=O)O)nc1,17.8µM*,.,?,12.6µM*,?
SMILES,BAZ2B inh,G9a block,L3MBTL1 block,JMJD2A Tudor inh,HP1b binding inh
CCCCNCCOc1ccccc1-c1ccccc1,?,?,9.7%,3.55µM*,?
NC(=S)NNC(=O)c1cccc(Br)c1,-22.2%,?,.,.,.
CC(=O)c1sc(=S)n(-c2ccccc2)c1C,-3.2%,27.6%,-3.4%,-6.8%,18.5%
O=C(O)CCN1c2ccccc2Sc2ccccc21,?,-41.0%[12.7 µM],1.2%,-4.9%,37.4%
COc1cccc(OCCCCN2CC(C)OC(C)C2)c1 (stereo unspecified),?,10µM*,.,6.31µM*,?
O=C(CN1CCOCC1)Nc1ccc(Cl)c(Cl)c1,-35.0%,8.91µM*,3.3%,28.2µM*,?
CCc1ccccc1N(C)C(=O)Nc1cn(CC(C)C)c(=O)c2ccccc12,12.2%[57.1 µM],-2.8%[59 µM],.,-11.0%,35.4%
O=C(CN1CCC(n2nnc3cc(F)ccc32)CC1)NCc1ccco1,79.4µM*,?,-18.5%,-23.5%,12.4%
Cc1ccc(C(=O)O)cc1-c1ccc(/C=C2\SC(=O)N(CC(=O)Nc3ccccc3)C2=O)o1,22.4µM*,7.08µM*,?,35.5µM*,?
Cc1cccc(NC(=O)CSCC(=O)Nc2cc(Cl)ccc2N2CCN(C)CC2)c1,-13.6%,79.4µM*,.,-15.2%,30.7%
CCCCNC(=S)NC(=O)c1ccc([N+](=O)[O-])cc1,50.1µM*,.,-16.2%,?,-30.0%
CCN(CC)CCNC(=S)Nc1ccc2nc(N3CCOCC3)cc(C)c2c1,-19.9%,?,.,-8.7%,8.5%
CCOC(=O)[C@H]1[C@H]2COc3ccc(Br)cc3[C@@H]2N2C(=O)CN(Cc3ccco3)C(=O)[C@@]12C,50.1µM*,6.8%[0.501 µM],-3.6%,?,9.2%
O=C(CCCOc1ccccc1)NCCc1ccccc1,2.5%,4.1%,11.7%,-6.2%,34.8%
CCN(CC)S(=O)(=O)c1ccc(N2CCOCC2)c(NC(=S)NC(=O)c2ccco2)c1,-31.5%,28.2µM*,-7.6%,?,?
CCc1ccccc1NC(=O)N1CC(CC)Oc2ccc(Cl)cc21 (stereo unspecified),19.8%,32.5%[59 µM],.,29.6%,113.4%
OCC[C@H]1C[C@H](O)[C@@H](O)[C@]2(Cc3ccccc3O2)O1,11.0%,-0.6%[12.7 µM],-1.9%,-3.6%,43.6%
CCN(Cc1ccccc1)C(=O)CN1C(=O)COc2ccc(S(=O)(=O)N3CCOCC3)cc21,-15.9%,-2.8%[59 µM],.,2.2%,48.6%
O=C(NCC1CCCO1)C(=O)N/N=C/c1cc(Cl)ccc1O (stereo unspecified),?,-1.9%,?,39.8µM*,31.0%
O=C(CSc1n[nH]c(-c2ccccc2Cl)n1)N1CCN(c2ccccc2)CC1,-2.1%,-22.1%[59 µM],.,-20.1%,21.5%[57 µM]
O=[N+]([O-])c1ccc(Cl)c(S(=O)(=O)Nc2ccc(-c3ccc(N4CCCC4)nn3)cc2)c1,-8.2%,50.1µM*,2.2%,-34.2%,0.1%
OCCN(CC#CC(O)(c1ccccc1)c1cccc(F)c1)CCO (stereo unspecified),79.4µM*,.,11.6%,?,-4.8%
